Each structure is given as a SMILES string. About 2,100 (3.2%) of roughly 65,000 compounds showed an effect of 50% or more. The median lay at about -52%. Many of the other results were omitted from the sample, so strong results are more common in it than they were.

This experiment deals with Plasmodium falciparum. The experiment is described as follows: Screen against P. falciparum Asexual Blood Stage (ABS), at 5uM. The experiment is classed as functional, Dd2. To be noted: tested at 5 uM.
For `CC(O)c1cccc(Nc2nc(NCCO)c3ccccc3n2)c1` (stereo not given), the INHIBITION is 89.4%.

On to `CCN1C[C@@H]2CN(c3cc(OC)ncn3)CCC[C@]2(C(=O)O)C1`, for which the INHIBITION was -22%.

In the case of `CCN1CCc2[nH]cnc2C12CCN(c1ccc(Cl)cn1)CC2`, the INHIBITION was 42.9%.

On to `Cc1cccc(CO[C@@H]2CC[C@H]3[C@H]2OCCN3Cc2nccs2)n1`, for which the INHIBITION came to -43.3%.

Turning to `c1ccc(CCN2C[C@@H]3OCCN(c4ncccn4)[C@@H]3C2)cc1`, the INHIBITION was -64.6%.

For `c1cncc(COCC2CC[C@H]3[C@H]2OCCN3Cc2ccoc2)c1` (stereo not given in full), the INHIBITION stood at -12.2%.

For `Cc1oc(-c2ccco2)nc1CC(=O)N1CCN(CC(C)O)CC1` (stereo not given), the INHIBITION is given as -65.7%.

In the case of `Cc1cc(NCCN)nc(-c2ccccc2O)n1`, the INHIBITION turned out to be 79.2%.

Regarding `O=C(c1ccccc1)N1CCO[C@@H]2CNC[C@@H]21`, the INHIBITION was -70.7%.

`Cn1nc(-c2ccccc2)cc1[C@H]1CN2CC[C@H]1C[C@@H]2CNS(C)(=O)=O`: the INHIBITION was determined as 15%.

As for `Cn1cc(CN2C[C@@H]3OCCN(c4ncccn4)[C@@H]3C2)cn1`, the INHIBITION was -106%.

`Cc1cc(Br)cnc1NCCN1CCC(N(C)C)CC1`: the INHIBITION is 89.1%.

As for `Cc1nn(-c2ccccn2)c2c1C(c1cnn(C)c1)SCC(=O)N2` (stereo not given), the INHIBITION is on record as -90.8%.

Regarding `O=C(N[C@H]1COC[C@@H]1N1CCCC1)c1csc(Cc2ccccc2)n1`, the INHIBITION worked out at -21.2%.

On to `CC1CCN(CCNCc2cc(-c3ccccc3)cn3nnnc23)CC1`, for which the INHIBITION is on record as 70.1%.

Consider `COc1ccccc1CCN1CCCC(CN(C)Cc2ccc(C)o2)C1` (stereo not given), for which the INHIBITION was 87.8%.

For the molecule `NC1CCc2nc(-c3ccncc3)nc(Nc3cccc(F)c3)c2C1` (stereo not given), the INHIBITION is 84.2%.

With `O=C(Nc1cc(C(F)(F)F)c[nH]c1=O)C1CCCN1` (stereo not given), the INHIBITION is listed as -151%.

Regarding `CC(C)CCC(=O)N1C[C@H]2CCN[C@H]2C1`, the INHIBITION is -114%.

As for `Cc1nc(C)c(CC(=O)N2CCN(CC(C)C)CC2)c(=O)[nH]1`, the INHIBITION is on record as -137%.

In the case of `CCC1(CC)Cc2ccccc2-c2nc(CN(C)C)nc(O)c21`, the INHIBITION is reported as 74.6%.

For `Cn1cnc(S(=O)(=O)N2C[C@H]3CN(Cc4cccnc4)C[C@H]3C2)c1`, the INHIBITION is on record as -85.8%.

For the molecule `Cc1nc(CN2CCN(C(=O)COc3c(C)ccc(C)c3C)CC2)no1`, the INHIBITION was -66.3%.

Regarding `Cc1noc(C)c1CN1CCCC2(CCN(CC3CCCC3)C2)C1` (stereo not given), the INHIBITION worked out at 83.1%.

Consider `CCn1nc(C)c(CN2CCNCC2)c1C`, for which the INHIBITION is -86.35%.

With `Fc1ccc2[nH]c(C3CCCN3Cc3c[nH]cn3)nc2c1` (stereo not given), the INHIBITION turned out to be 81%.

Regarding `CCNc1ccnc(CN2CCCC2C(=O)Nc2nccs2)c1` (stereo not given), the INHIBITION worked out at 95.1%.

In the case of `Nc1cnc(-c2cccc3c2CCNC3)cn1`, the INHIBITION is recorded as -39.4%.

In the case of `COCCN1CCC12CCN(C(=O)c1ccc(C)nc1)C2` (stereo not given), the INHIBITION is given as -172%.

Regarding `CCCN1CCN(C(=O)c2cnc(C)nc2)[C@H]2CS(=O)(=O)C[C@H]21`, the INHIBITION is on record as -183%.

Consider `O=C(N1CCCC1)C1(Cc2ccc(-c3cccs3)cc2)CCNC1` (stereo not given), for which the INHIBITION is listed as 84.5%.

With `c1cnc(N2C[C@H]3CC[C@@H](C2)N(Cc2ccsc2)C3)nc1`, the INHIBITION is listed as -21%.

Turning to `Cc1cc2c(c(-c3c[nH]c(C)n3)c1)OC(CN)C2` (stereo not given), the INHIBITION is given as 80.1%.

In the case of `NCC1Cc2cc(-c3nccc(N4CCC(O)CC4)n3)cc(Cl)c2O1` (stereo not given), the INHIBITION stood at 80.6%.

Regarding `c1cnc(N2CCO[C@H]3CN(CC4CC4)C[C@H]32)nc1`, the INHIBITION came to 3.32%.

On to `C1=C(c2c[nH]c3ncccc23)CCN(Cc2nnc(C3CC3)o2)C1`, for which the INHIBITION is recorded as -48.5%.

`CCOc1ccc2nc(CN3CCC(CN)C3)ccc2c1` (stereo not given): the INHIBITION was 85.5%.

With `Cc1nc(NCC23CCCN2CCC3)cc(C2CCCNC2)n1` (stereo not given), the INHIBITION was -54.3%.

Turning to `COc1ccc(C[C@H]2CNCC[C@@H]2OCC2CC2)cc1`, the INHIBITION is given as 82.2%.

On to `CCN1CCC2(CC1)CC(NCc1ccncc1)c1ccccc1O2` (stereo not given), for which the INHIBITION was 77.7%.

On to `Cc1noc(C)c1CN1CCCC2(C1)CN(c1nccs1)CCO2` (stereo not given), for which the INHIBITION is 18.6%.

As for `COCCCN1CCCN(C(C)C(=O)Nc2cccc(I)c2)CC1` (stereo not given), the INHIBITION is 90%.

Regarding `Cc1noc(C)c1CN1CC[C@@H]2O[C@@H](COCC3CC3)CC[C@@H]21`, the INHIBITION worked out at 0.666%.

As for `Cc1ccc(CN2C[C@@H]3CN(c4ncccn4)C[C@@H]3C2)cc1`, the INHIBITION is -62.8%.

As for `CO[C@@H]1CCN(S(=O)(=O)N(C)C)[C@@H]2CN(Cc3ccncc3)C[C@@H]21`, the INHIBITION was -53.3%.

Regarding `COc1ccc(CN(Cc2ccccn2)Cc2cncn2C)cc1`, the INHIBITION is listed as 70.1%.

Take `O=C1C[C@H]2[C@@H](CCN2Cc2ccccn2)N1CCN1CCOCC1`: the INHIBITION turned out to be 27.7%.

Consider `CCN1CCOCC2(C1)CN(C(=O)c1c(C)noc1C)CCO2` (stereo not given), for which the INHIBITION came out at -31%.

For `Cc1cc(CN2C[C@@H]3CCCO[C@@H]3[C@H](NS(C)(=O)=O)C2)no1`, the INHIBITION is given as -28.3%.

Turning to `Cc1cc(C)c(CNc2nc3ccccc3cc2CO)c(=O)[nH]1`, the INHIBITION was 21.9%.

The values are drawn from ChEMBL document CHEMBL4513216, “Probing the Open Global Health Chemical Diversity Library for Multistage-Active Starting Points for Next-Generation Antimalarials” (ACS Infect Dis, 2020).
